In all, about 420,000 compounds went through this assay and about 50,000 (12%) were called active. Another 26% or so got no clear call; they are omitted. This excerpt belongs to a sample that is enriched for actives. Values without a mark were called inactive. Calls come from the whole dose curve; as a rule, active = well fitted inhibition curve with a large enough effect; inconclusive = small, poorly fitted or top-dose-only effect; inactive = flat fitted curve, though single readings scatter.
% is set by controls: 0 for no effect and ±100 for the full control effect; potency is the fitted concentration of half-maximal effect.

The nature of the experiment: qHTS for Inhibitors of human tyrosyl-DNA phosphodiesterase 1 (TDP1): qHTS in cells in presence of CPT. Note: nearly all actives have a fitted effect of over 55% in size. The note with it: chicken DT40 Tdp1-/-;hTDP1 cells + 20 nM CPT, ATP luminescence, 48 h; series mostly up to 46.2 µM; activity change, negative = growth inhibition: at the top concentration. In short, it runs like this:
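Chicken DT40 Tdp1-/- cells complemented with human TDP1, 400 cells/well, exposed to compounds plus 20 nM camptothecin for at least 48 h at 37 C; viability read as ATP content by CellTiter-Glo luminescence.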
In general terms: qHTS replaces the single test concentration by a dilution series.
For the compound `CCCc1nn2c(=O)cc(CSCC(=O)Nc3cccc(C)c3)nc2s1`, the “activity change, negative = growth inhibition” value is -12.7%.

`NC(=O)c1ccc(Nc2ccc3c(c2)CCC3)c([N+](=O)[O-])c1`: the “activity change, negative = growth inhibition” value is 2.21%.

In the case of `CCOC(=O)c1c(SCC(=O)Nc2cccc(C)c2C)nc(=O)[nH]c1C`, the “activity change, negative = growth inhibition” value was -25.5%.

Regarding `CC(=O)Nc1cncc(-c2ccccc2CO)n1`, the “activity change, negative = growth inhibition” value was 17.6%.

Take `CN[C@@H]1[C@@H](O)[C@@H](O[C@@H]2[C@H](O)[C@H](O[C@H]3OC(CN)=CC[C@H]3N)[C@@H](N)C[C@H]2N)OCC1(C)O` (stereo not given in full): the “activity change, negative = growth inhibition” value was 0.521%.

With `O=C(CCC(=O)c1cccs1)Nc1nc2ccccc2s1`, the “activity change, negative = growth inhibition” value was -6.62%.

Regarding `CC(=O)Nc1cccc(NC(=O)CSc2nccn2Cc2ccc3c(c2)OCO3)c1`, the “activity change, negative = growth inhibition” value is -27.2%.

As for `CC1CCc2c(sc3nc4n(c(=O)c23)CCS4)C1` (stereo not given), the “activity change, negative = growth inhibition” value was -28.3%.

As to `COc1cc(OC)c(NS(=O)(=O)c2cn(C)cn2)cc1Cl`, the “activity change, negative = growth inhibition” value is 3.73%.

Consider `CCOC(=O)Nc1ccc2c(c1)N(C(=O)CCN1CCN(CCO)CC1)c1ccccc1CC2`, for which the “activity change, negative = growth inhibition” value is -0.457%.

In the case of `CC(C)CC(=O)N/C(N)=N/c1nc2ccccc2s1`, the Potency is 23.1 µM (active).

As for `COc1ccc(N2C(=O)CC(Sc3n[nH]c(-c4ccc(C)cc4)n3)C2=O)cc1` (stereo not given), the Potency was 2.91 µM (active).

On to `CCc1cnc2c(c1SCC(=O)N1CCC(C)CC1)c(=O)n(C)c(=O)n2C`, for which the Potency was 20.6 µM (active).

With `Cc1ccc(CNC(=O)CCNS(=O)(=O)c2cccc3nonc23)cc1`, the “activity change, negative = growth inhibition” value is 0.319%.

In the case of `O=C(CNC(=O)c1ccc(F)cc1)c1ccccc1`, the “activity change, negative = growth inhibition” value is 1.2%.

On to `COc1cccc(C2Nc3cccc4cccc(c34)N2)c1`, for which the “activity change, negative = growth inhibition” value was -4.51%.

For `COc1cc(S(=O)(=O)Nc2ncn[nH]2)ccc1Cl`, the “activity change, negative = growth inhibition” value was 1.33%.

Regarding `COc1ccc(S(=O)(=O)Nc2cc(C)on2)cc1NC(C)=O`, the “activity change, negative = growth inhibition” value was 22.5%.

For `CN1C(=O)/C(=C/c2ccc(C(=O)NC3CCCC3)cc2)Oc2ccccc21`, the Potency was 13 µM (active).

Regarding `Cc1ccc(C)c(NC(=O)COC(=O)c2nn(C)c(=O)c3ccccc23)c1`, the “activity change, negative = growth inhibition” value is 0.793%.

Take `O=C(O)c1ccccc1-c1ccccc1C(=O)NCCc1ccccc1`: the “activity change, negative = growth inhibition” value was 13.9%.

Take `O=C(Nc1c2c(nn1-c1ccccc1)CS(=O)(=O)C2)C1CCCC1`: the “activity change, negative = growth inhibition” value was -6.01%.

On to `O=S(=O)(O)c1nc2ccccc2n1Cc1ccc(Cl)cc1`, for which the “activity change, negative = growth inhibition” value is 0.399%.

Take `O=C(N/N=C/c1ccco1)c1csc2c1CCCC2`: the “activity change, negative = growth inhibition” value is -2.91%.

As to `CC[C@]12c3[nH]c4ccc(OC)cc4c3CCN1C(=O)C(CC(=O)NCCN1CCOCC1)C[C@@H]2C(=O)N1CCN(C(=O)C2CC2)CC1` (stereo not given in full), the “activity change, negative = growth inhibition” value was -0.596%.

As to `COCC1CCN(C(=O)C2CCC(=O)N(CC3CCCCC3)C2)CC1` (stereo not given), the “activity change, negative = growth inhibition” value is 5.32%.

Consider `COc1ccc(C(=O)NC(=S)N2CCNC(=O)C2CC(=O)OC(C)C)cc1` (stereo not given), for which the “activity change, negative = growth inhibition” value was -7.41%.

As to `COc1ccc(S(=O)(=O)N2CCOCC2)cc1NC(=O)CSc1ncnc2ccccc12`, the “activity change, negative = growth inhibition” value was 0.923%.

With `O=C(NC1CCCC1)C1c2ccccc2OCC(=O)N1CC(F)(F)F` (stereo not given), the “activity change, negative = growth inhibition” value was -9.47%.

With `Cc1ccc(CSc2oc(-c3cccs3)nc2S(=O)(=O)c2ccc(C)cc2)cc1`, the Potency is 13 µM (active).

Take `Nc1ncnc2c1ncn2[C@@H]1O[C@H](CNCc2cccn2-c2nccs2)[C@@H](O)[C@H]1O`: the “activity change, negative = growth inhibition” value was -14.9%.

In the case of `COc1ccc(C(=O)N(C)Cc2ccc(OC)c(OC)c2OC)cc1S(=O)(=O)N1CCOCC1`, the “activity change, negative = growth inhibition” value is -1.37%.

Consider `CC(=O)c1nnn(-c2ccc(Cl)cc2C#N)c1C`, for which the “activity change, negative = growth inhibition” value is 0%.

Turning to `O=C(Nc1ccon1)c1nc[nH]c1C(=O)NCc1ccccc1`, the “activity change, negative = growth inhibition” value was -29.3%.

For the compound `CC(=O)Nc1ccc(NC(=O)CC2CCCC2)cc1`, the “activity change, negative = growth inhibition” value was 0.0692%.

With `CC1CC2=C(CC1/C=N/NC(N)=S)C(C)(C)CCC2` (stereo not given), the Potency was 4.11 µM (active).

For the compound `Nc1nc(NCC(=O)O)nc(N2CCCCCC2)c1[N+](=O)[O-]`, the “activity change, negative = growth inhibition” value was 5.37%.

For the compound `COc1ccc(C)cc1N(C)C(=O)c1c(C)oc2ncnc(N3CCOCC3)c12`, the “activity change, negative = growth inhibition” value is 24.5%.

Turning to `CC1Cc2ccccc2N1CC(=O)Nc1ccc(S(N)(=O)=O)cc1` (stereo not given), the “activity change, negative = growth inhibition” value is -8.99%.

As to `Cc1ccc(OCC(=O)Nc2ccc(N3CCN(C(=O)c4ccco4)CC3)cc2)c(C)c1`, the Potency was 16.4 µM (active).

Turning to `COc1ccc(CCNC(=O)CN(c2ccccc2)S(=O)(=O)c2ccccc2)cc1`, the “activity change, negative = growth inhibition” value is -25.5%.

As for `Cc1cccc(CNS(=O)(=O)c2ccc(-c3cnc(C4CC4)o3)cc2)c1`, the Potency was 16.4 µM (active).

In the case of `Cc1ccccc1C(=O)Nc1ccccc1Sc1ccccc1`, the “activity change, negative = growth inhibition” value was 5.44%.

With `O=C(Nc1ccc(Cl)cc1)c1cnn2c1NC(=C1CC1)C=C2C(F)F`, the “activity change, negative = growth inhibition” value was 3.58%.

For the compound `CCOc1ccc(NC(=O)C2CCN(S(=O)(=O)c3cc(-c4noc(C)n4)ccc3C)CC2)cc1`, the “activity change, negative = growth inhibition” value was -26.3%.

In the case of `Cc1ccc(C(=O)Nc2c(-c3ccccc3)[nH][nH]c2=O)cc1`, the “activity change, negative = growth inhibition” value is -3.84%.

Turning to `O=S(=O)(/N=C(/Nc1ccccc1)c1ccccc1)c1cccs1`, the “activity change, negative = growth inhibition” value was -15.8%.

As to `O=C(CCCn1c(=O)c2sccc2n(CC(=O)NCC2CCCO2)c1=O)NCc1ccco1` (stereo not given), the “activity change, negative = growth inhibition” value was 2.51%.

Take `CC(NC(=S)NC1CCCCC1)C(c1ccccc1)N1CCOCC1` (stereo not given): the “activity change, negative = growth inhibition” value was -22.3%.

Turning to `NC(=O)C1CCN(CC(O)CSc2ccc(F)cc2)CC1` (stereo not given), the “activity change, negative = growth inhibition” value is 5.2%.

(Values after PubChem BioAssay AID686979 (National Center for Advancing Translational Sciences (NCATS), 2013).)
